Screening data: PubChem, several laboratories
ROMK primary: human ROMK K+ channel modulation, primary screen; Tet-inducible ROMK, thallium flux fluorescence; actives lie on both sides; B-score at 10 µM; actives 2% (n = 130,000); AID 1918;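 active = signal ratio slope over the read window, or its plate-corrected B-score, at least 3 SD from the plate mean, either direction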;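 also: B-score of the F/F0 ratio slope over 7 to 12 s after thallium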
Ins promoter up: MIN6 insulin promoter up-regulation. actives 0.3% (n = 190,000). MIN6 insulin promoter-GFP reporter, high-content imaging; hits give high values. z-score at 5 µM;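 active = z-score above 3 at 5 µM with at least 500 cells counted in the well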
L major viab: inhibitors of Leishmania major promastigote growth; AID 1063; actives 9% (n = 200,000); inhibition, % at 10 µM; Leishmania major promastigotes, resazurin fluorescence viability; in the data active = inhibition above about 50%;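 also: promastigotes grown with compound for 44 hours at 28 °C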
Cl transport mod: modulates chloride dependent transport by human KCC2; KCC2 cells, thallium flux FluoZin-2 fluorescence; actives 2.2% (n = 190,000); Q9H2X9; AID 1456; B-score of Tl+ flux slope (higher = more flux/activation; lower = inhibition) at 10 µM;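 active = thallium flux slope and its plate-corrected score both differing from the plate sample mean at a set confidence after two filtering rounds, in either direction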;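 also: slope of fluorescence scaled to starting intensity during 10 to 20 s after thallium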
Target sequence (Q9H2X9 whole entry, looked up): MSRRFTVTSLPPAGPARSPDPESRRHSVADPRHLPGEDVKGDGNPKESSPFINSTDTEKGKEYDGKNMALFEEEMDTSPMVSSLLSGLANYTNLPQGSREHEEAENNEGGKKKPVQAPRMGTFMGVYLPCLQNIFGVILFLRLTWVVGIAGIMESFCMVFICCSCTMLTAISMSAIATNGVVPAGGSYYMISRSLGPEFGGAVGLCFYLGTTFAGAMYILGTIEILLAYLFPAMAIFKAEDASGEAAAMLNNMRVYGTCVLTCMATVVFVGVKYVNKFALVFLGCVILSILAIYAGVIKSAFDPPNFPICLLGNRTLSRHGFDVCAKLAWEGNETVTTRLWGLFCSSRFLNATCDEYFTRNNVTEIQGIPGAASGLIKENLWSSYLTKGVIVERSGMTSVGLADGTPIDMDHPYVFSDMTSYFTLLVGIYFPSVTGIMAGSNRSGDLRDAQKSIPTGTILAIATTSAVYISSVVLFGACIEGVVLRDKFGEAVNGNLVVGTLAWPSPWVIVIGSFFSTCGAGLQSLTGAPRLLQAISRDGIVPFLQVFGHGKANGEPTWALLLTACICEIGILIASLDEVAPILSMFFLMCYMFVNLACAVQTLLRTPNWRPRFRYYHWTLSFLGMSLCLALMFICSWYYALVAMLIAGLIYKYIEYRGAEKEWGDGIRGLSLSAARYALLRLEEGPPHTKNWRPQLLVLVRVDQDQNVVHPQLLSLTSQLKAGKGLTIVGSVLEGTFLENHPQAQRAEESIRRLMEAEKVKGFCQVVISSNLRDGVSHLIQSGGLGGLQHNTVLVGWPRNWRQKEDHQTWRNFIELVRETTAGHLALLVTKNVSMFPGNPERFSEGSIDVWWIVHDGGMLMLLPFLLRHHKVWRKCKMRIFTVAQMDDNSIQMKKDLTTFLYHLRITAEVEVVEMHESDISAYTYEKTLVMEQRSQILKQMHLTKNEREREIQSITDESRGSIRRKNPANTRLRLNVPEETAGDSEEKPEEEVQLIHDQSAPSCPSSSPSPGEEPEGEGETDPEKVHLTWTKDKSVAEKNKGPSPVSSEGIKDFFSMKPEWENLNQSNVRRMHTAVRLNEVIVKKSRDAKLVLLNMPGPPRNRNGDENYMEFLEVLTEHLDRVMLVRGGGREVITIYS
INS promoter inh: TRM-6 insulin promoter activity inhibition; TRM-6 cells (human fetal islet line), insulin promoter-eGFP reporter, imaging; reporter expression induced with tamoxifen; inhibition, % at 2 µM; actives 0.9% (n = 130,000); AID 1273;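 active = inhibition above the mean plus 3 SD, with well images judged a real hit on visual review, cut at about 60% in these data, passing the limit was not always enough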
WT yeast gro inh: growth inhibition of WT yeast, mitochondrial fusion screen. mitochondrial fusion phenotypic screen, WT strain. AID 1362. actives 2.1% (n = 190,000). inhibition, % at 10 µM; in the data active = inhibition above about 58%; tested in S. cerevisiae
An asterisk follows results filed as active; nt = not tested or not shown. Most compounds without a hit are left out; they make up all but 12% or so of the library.

SMILES | ROMK primary | Ins promoter up | L major viab | Cl transport mod | INS promoter inh | WT yeast gro inh
COc1ccc(C/C(C)=N/NC(=S)Nc2ccccc2)cc1 | 0.00054 | -0.18 | 31 | 32* | -28 | 13
C/C(=N\NC(=O)c1cccc(Br)c1)c1cccc(NC(=O)c2ccc(C)o2)c1 | -0.007 | -0.92 | 56* | 1.3 | nt | -5
COc1ccc(CCn2c(-c3cc([N+](=O)[O-])cc([N+](=O)[O-])c3)nc3nc4ccccc4nc32)cc1OC | nt | 0.24 | 80* | -1.3 | nt | 10
CC(C)NCCOc1cccc(Br)c1 | nt | nt | -2 | 1.7 | 43 | -18
Cc1ccc(-c2c[n+]3c(n2-c2ccccc2)CCC3)cc1 | 0.4 | -4.6 | nt | 0.97 | nt | nt
CCOC(=O)/C(=C\c1ccccc1)NC(=O)c1ccccc1 | 0.51 | 1.3 | nt | 0.028 | nt | nt
CCCS(=O)(=O)N1CCCC(C(=O)NCCN2CCOCC2)C1 (centres undefined) | nt | 1.2 | -3 | 0.68 | nt | 32
Cc1cc(Nc2ccc(Cl)cc2)nc(NCc2ccccc2)n1 | 0.073 | -3 | 100* | -0.36 | 0 | 97
CCN(CC)S(=O)(=O)c1ccc(NC(=O)c2cc(C(=O)OC)cc([N+](=O)[O-])c2)cc1 | 0.49 | 1 | 30 | -0.74 | 71* | -9
Oc1c(Cl)cc(Cl)cc1Sc1cc(Cl)cc(Cl)c1O | nt | nt | -9 | 37* | 19 | 98
CCOC(=O)c1cnn(-c2ccccc2)c1NC(=O)CCl | 0.95 | 0.07 | 0 | 0.95 | -3 | -1
O=C(CSc1nnc(-c2ccco2)n1Cc1ccccc1)NCc1ccccc1 | -2.4 | -0.42 | 2 | -0.07 | -281 | 9
COc1ccc(-c2cc(C(F)(F)F)nc(N3CCCCC3)n2)cc1OC | 0.23 | -0.64 | 14 | nt | 27 | 38
Cn1c(N)c(C(=O)COc2ccc(C#N)cc2)c(=O)n(C)c1=O | -0.053 | -0.23 | -1 | -0.29 | nt | 14
Cc1onc(-c2ccccc2)c1C(=O)Nc1sc2c(c1C(N)=O)CCC2 | nt | -0.15 | 24 | nt | nt | 33
Cc1ccc(O)c(/C=N/NC(=O)C2=NNC(c3ccccc3)(c3ccccc3)C2)c1 | 0.22 | nt | 100* | -0.35 | 12 | -1
O=C(COC(=O)CSc1cc(Cl)ccc1Cl)Nc1ncc(C(F)(F)F)cc1Cl | nt | 0.66 | -6 | 0.28 | nt | -7
CCSc1nnc(NC(=O)C2CCN(S(=O)(=O)c3ccccc3C(F)(F)F)CC2)s1 | 1.1 | -0.28 | 55* | -0.28 | 30 | -27
COc1ccc(NC(=O)c2cnc(C)cn2)c2ncccc12 | nt | 0.1 | 86* | 0.18 | -79 | -58
Nc1nc2ccccc2n1/N=C/c1ccc2c(c1)OCO2 | nt | -0.56 | nt | -0.58 | nt | nt
CCc1nc(Nc2ccc3c(c2)OCO3)c2oc3ccccc3c2n1 | nt | 0.14 | 9 | 0.26 | 79* | 0
CC(=O)c1cc(C#N)c(SCC(=O)OC(C)C)nc1C | -0.42 | 0.15 | 28 | nt | 93* | -33
COc1ccc(C(=O)NC(=S)N(Cc2ccccc2)Cc2ccccc2)cc1 | nt | -0.4 | 90* | 64* | 10 | 71
Cc1ccccc1NC(=O)c1ccc([N+](=O)[O-])o1 | 1.7 | 0.48 | 69* | -0.68 | nt | 1
CCN(CC)C(=O)C1CCCN(Cc2ccc(OC)c(C)c2C)C1 (centres undefined) | 0.31 | -0.11 | -2 | 0.51 | -21 | 7
SMILES | ROMK primary | Ins promoter up | L major viab | Cl transport mod | INS promoter inh | WT yeast gro inh
CCOC(=O)c1ccccc1NC(=O)CN1CCC(n2nnc3cc(C(F)(F)F)ccc32)CC1 | nt | -0.81 | nt | 0.13 | nt | nt
CCC(C)NS(=O)(=O)c1ccc(NC(=O)CCC2CCCCC2)cc1 (centres undefined) | nt | -0.57 | -4 | -0.43 | 0 | 1
CCOC(=O)C(C)(C)NS(=O)(=O)c1ccc(Cl)c([N+](=O)[O-])c1 | nt | 0.05 | 6 | -0.58 | nt | -1
CCOC(=O)C(C)c1nc2ccccc2[nH]c1=O (centres undefined) | -1.3 | 1.3 | -2 | 1.3 | 0 | 73*
N#CC1=C(N)Nc2ncnn2C1c1ccc(F)cc1 (centres undefined) | nt | -0.02 | -3 | -0.015 | -223 | 15
CCOC(=O)c1ccccc1Oc1c(F)c(F)nc(NCCO)c1F | nt | 1.2 | 82* | -0.29 | 11 | 12
Cc1cc(OCCCCCNCCO)cc(C)c1Cl | nt | 1.1 | 98* | 1.3 | -51 | 42
CCC(CO)NCc1ccc(Br)cc1 (centres undefined) | 0.27 | 0.43 | 0 | -1.6 | nt | -26
CCN1CCCC1CNCC(O)COc1ccc(C(C)(C)C)cc1C (centres undefined) | -0.42 | 0.12 | 86* | -0.98 | 0 | 9
O=C(Nc1ccc2c(c1)oc1ccccc12)c1ccc2c(c1)OCO2 | 0.62 | 1.4 | -2 | -0.4 | -65 | 18
N=c1n(CCOc2ccccc2)c2ccccc2n1CCN1CCOCC1 | nt | -0.46 | 4 | 0.32 | 3 | 10
COC(=O)c1ccccc1NC(=O)CN(c1cc(OC)ccc1OC)S(C)(=O)=O | 0.19 | 1.2 | 10 | nt | -43 | -4
CN1CCN(c2ccccc2NC(=O)COc2ccc(Br)cc2)CC1 | -2.3 | 0.94 | 74* | nt | -41 | 22
COc1ccc(N2C(=O)CC2(C#N)c2ccc(OCc3ccccc3)cc2)cc1 (centres undefined) | 0.54 | -0.49 | 68* | -1.1 | 30 | -6
CC1(C)CC(=O)c2c(nc(SCC(=O)Nc3nsc(-c4ccccc4)n3)c(C#N)c2-c2ccccc2)C1 | nt | 0.33 | 69* | -3 | nt | 24
COc1cc(OC)cc(C(=O)Nc2nnc(-c3cccnc3)o2)c1 | 0.42 | 1.4 | 36 | -1.6 | 33 | 22
CC(C)CCN1CCN(Cc2cnc(-c3ccccc3)s2)CC1CCO (centres undefined) | -0.21 | nt | 88* | 0.23 | nt | -3
C#CCNC(=O)C1=C[C@@H](C2CCCCC2)C[C@@H](OCc2ccc(CO)cc2)O1 | nt | -0.09 | 96* | -0.26 | nt | -8
CCOC(=O)c1c(-c2ccccc2)csc1NC(=O)c1ccc(S(=O)(=O)N2CCOCC2)cc1 | nt | -0.37 | 9 | -0.093 | -23 | 12
CC(Sc1nnc(-c2ccc(Cl)cc2Cl)n1Cc1ccccc1)C(=O)Nc1nccs1 (centres undefined) | nt | -0.67 | 65* | -0.77 | 5 | -5
COc1ccc(Nc2nc(N3CCCC3)nc3ccccc23)c(OC)c1 | nt | -1.8 | 100* | -1.5 | 35 | 23
CC(=O)NC(C(=O)c1ccccc1)C(=O)c1ccccc1 | 0.44 | 0.82 | -5 | -0.19 | 40 | -13
O=C(N/N=C/c1ccc([N+](=O)[O-])cc1)c1ccc(COc2ccccc2-c2ccccc2)cc1 | -0.64 | -1.5 | 90* | 0.85 | nt | 8
Cc1ccc(N(C)C(=O)C2CCCN2S(=O)(=O)c2ccc3c(c2)n(C)c(=O)c(=O)n3C)cc1 (centres undefined) | nt | -0.18 | nt | 0.36 | nt | nt
CCC1(C)Cc2c(sc3c2c(=O)n(C)c2nnc(SCC(=O)c4ccc(Cl)cc4)n32)CO1 (centres undefined) | 0.65 | nt | 7 | -0.45 | -21 | nt
CCOC(=O)C1(Cc2ccc(Cl)cc2)CCN(C(=O)c2ccoc2)CC1 | -0.37 | -0.94 | 53* | nt | nt | 14
O=C(Oc1ccccc1/C=C\C(=O)c1cc2ccccc2o1)c1cccc(F)c1 | nt | 2 | 79* | -0.05 | nt | 38
